Screens from PubChem.
SMN2 splice enh – increases expression of the SMN2 splice variant; Potency, µM (doses to about 46.1 µM), inactives show at the highest dose activity change, positive = activation, hits mostly activators; HEK293 SMN2-luciferase splicing reporter, luminescence, 30-36 h; 210,000 compounds, 2.8% hits; AID 1458; also: % of control where 0% means no effect; nearly all actives have a fitted effect of over 55% in size
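HEK293 cells carry an SMN2 […]–luciferase reporter in which exon 7 inclusion puts luciferase in frame. Cells were plated 10-12 h before compound addition, then incubated 30-36 h at 37C. ONE-Glo luminescence was read; sodium butyrate at 4.5 mM final served as control.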
FLuc modulator – inhibits or activates purified firefly luciferase, miR-21 counter-screen; P08659; purified FLuc, Km substrates, luminescence inhibition; Potency, µM (highest dose often 57.5 µM), for the others: top-dose activity change, negative = inhibition, most hits filed as inhibitors; 360,000 compounds, 6.9% hits; AID 588342;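 also: plate controls were vehicle for no effect and reference inhibitor for full effect; nearly all actives have a fitted effect of over 55% in size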
Target sequence (P08659 whole entry, looked up): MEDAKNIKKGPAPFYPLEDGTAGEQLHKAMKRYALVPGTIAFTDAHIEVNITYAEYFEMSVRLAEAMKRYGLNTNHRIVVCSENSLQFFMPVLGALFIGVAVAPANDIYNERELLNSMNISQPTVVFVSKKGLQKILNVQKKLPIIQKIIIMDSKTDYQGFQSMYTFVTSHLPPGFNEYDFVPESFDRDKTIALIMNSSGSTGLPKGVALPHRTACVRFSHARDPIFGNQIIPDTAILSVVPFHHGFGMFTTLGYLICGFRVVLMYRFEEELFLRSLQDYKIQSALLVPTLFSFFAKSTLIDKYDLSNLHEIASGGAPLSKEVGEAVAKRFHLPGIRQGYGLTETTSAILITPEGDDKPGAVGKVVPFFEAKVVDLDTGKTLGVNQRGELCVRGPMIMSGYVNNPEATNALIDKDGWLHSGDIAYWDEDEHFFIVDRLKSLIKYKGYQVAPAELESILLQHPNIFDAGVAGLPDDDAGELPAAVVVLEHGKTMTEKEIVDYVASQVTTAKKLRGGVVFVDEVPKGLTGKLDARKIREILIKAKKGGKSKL
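Purified P. pyralis luciferase (10nM final) with 10uM D-luciferin and 10uM ATP (Km levels) in 50mM Tris acetate pH 7.5, 10mM Mg acetate, 0.01% Tween-20, 0.05% BSA; qHTS 6-point titration, ~60 µM downward; luminescence read.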
ELG1 genotox – induces genotoxicity in HEK293T cells with luciferase-tagged ELG1 | 330,000 compounds, 1.3% hits | Potency, µM (series often up to 46 µM), for inactives: at the top dose activity change, positive = activation, actives largely listed as activators | HEK293T ELG1-luciferase reporter, luminescence, 16 h; also: % of control where 0% means no effect; nearly all actives have a fitted effect of over 60% in size
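16 hr compound incubation (37 °C, 5% CO2) of HEK293T cells carrying luciferase-tagged ELG1; luciferase then measured by ONE-Glo luminescence after 30 min at RT.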
NPC1 prom act – activates the NPC1 promoter | Potency, µM (top dose mostly 9.22 µM), inactives show at the highest dose activation, most hits filed as activators | AID 485313 | 320,000 compounds, 2.4% hits | Huh7 NPC1 promoter luciferase reporter, 24 h; also: % of control where 0% means no effect; nearly all actives have a fitted effect of over 60% in size
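Luminescence read-out of NPC1 promoter-driven luciferase in stably transfected Huh7 cells; compounds delivered in DMSO and left 24 h at 37C, 5% CO2, qHTS titration format.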
Rab9 promoter act – activates the Rab9 promoter; Huh7 Rab9 promoter-luciferase reporter, luminescence, 24 h; Potency, µM (series often up to 9.22 µM), for the others: at the highest dose activation, negative = inhibition, usual class: activators; 320,000 compounds, 2.8% hits; AID 485297; also: % of control where 0% means no effect; nearly all actives have a fitted effect of over 60% in size
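Luciferase signal after 10 min detection reagent at ambient indicates Rab9 promoter upregulation; stably transfected Huh7 cells were treated 24 h with compound in DMSO at 37 °C, 5% CO2.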
* marks the source's active call; other numbers are inactive results; ? = inconclusive; · = no result shown; [ ] = dose if it differs, or a comment. Most compounds without a hit are left out; they make up all but 7.5% or so of the library. Calls follow the shape of the dose curve; as a rule, active = well fitted curve in the direction sought with a large enough effect; inconclusive = small, poorly fitted or top-dose-only effect, or another doubt; inactive = no such curve, though single readings can be large; an effect the other way counts as inactive or inconclusive. Potency is read from the fitted curve at half-maximal effect.

SMILES	SMN2 splice enh	FLuc modulator	ELG1 genotox	NPC1 prom act	Rab9 promoter act
COc1ccc(C(=O)N[C@H](C(=O)Nc2nc3c(s2)CCCC3)C(C)C)cc1	?	15µM*	15%	-2%	23%
O=C(O)c1ccccc1-c1ccccc1C(=O)Nc1cccc(-c2nc3ccccc3o2)c1	·	8.5µM*	6%	0%	-4%
CCOC(=O)C1=C(C)N=C2c3ccccc3C(=O)C2C1c1ccc(Cl)cc1 (stereo unspecified)	-4%	0%	-5%	-4%	-6%
CC(C)N(c1ccccc1)c1ccc(NC(=O)COC(=O)CCN2C(=O)c3cccc([N+](=O)[O-])c3C2=O)cc1	-4%	7%	-2%	-5%	1%
Cc1cc2occ(CC(=O)N(C)CC(=O)Nc3ccc(F)cc3)c2cc1C	·	-2%	-1%	0%	0%
Cc1nc(N)sc1-c1csc(N(C)c2ccc(O)cc2)n1	?	4.8µM*	?	?	?
NCCC[C@@H](CC(=O)N[C@@H]1CCCC[C@H]1C(=O)N[C@H](CC(=O)N[C@@H](CCC(=O)O)CC(=O)O)Cc1c[nH]c2ccccc12)NC(=O)C[C@H](Cc1c[nH]c2ccccc12)NC(=O)[C@@H]1CCCC[C@H]1N	8%	·	·	·	·
CCc1ccc(NC(=O)c2cc(S(=O)(=O)N3CCCC3)c[nH]2)cc1	·	-15%	-6%	0%	-1%
Cn1cnc(C(=O)NCc2ccc(CNC(=O)OC(C)(C)C)cc2)c1C(=O)NCc1ccc(CNC(=O)OC(C)(C)C)cc1	·	·	-2%	·	·
O=C(c1ccc(COc2ccc(F)cc2)o1)n1cccn1	3%	24µM*	2%	0%	-3%
O=C(Cn1cnc2c(nnn2Cc2ccccc2)c1=O)Nc1ccc2c(c1)OCCO2	·	4%	8%	-2%	-1%
COc1cc(C(=O)/C=C/c2cccnc2)ccc1O	·	19µM*	-39%	-4%	6%
O=C(NCCc1ccc(Cl)cc1)c1ccc2c(c1)OCO2	·	12µM*	?	1.8µM*	1.8µM*
O=C(CSC(=S)N1CCSCC1)c1ccccc1	13µM*	4.3µM*	?	1.3µM*	1.3µM*
c1csc(-c2nc(NCC3CCCO3)c3ccccc3n2)c1 (stereo unspecified)	·	-1%	-14%	-4%	-7%
N#Cc1c(N2CCCC2)nsc1-c1ccccc1	·	15µM*	?	?	?
NS(=O)(=O)c1ccc(N=Nc2c(-c3ccccc3)[nH]n(-c3nc(-c4ccccc4)cs3)c2=O)cc1	-79%	0%	-14%	-13%	-13%
COC(c1ccccc1)c1nnc(CCC(=O)N(C)CCOc2ccccc2)o1 (stereo unspecified)	12%	27µM*	?	17%	28%
Fc1ccc(-c2noc3ncnc(Nc4ccc(F)cc4F)c23)cc1	·	2%	·	·	·
COc1ccc2nc(NC(=O)c3cccc(N4C(=O)CCC4=O)c3)sc2c1	·	0.85µM*	4%	2%	2%
Cc1cc(C)n(C(=O)CNC(=O)c2ccc(C(C)(C)C)cc2)n1	·	7.6µM*	10%	-2%	1%
O=C(CSc1oc(-c2ccc(F)cc2)nc1S(=O)(=O)c1ccccc1)NC1CCCCC1	2%	1%	·	·	·
CC(C)(O)[C@H]1Cc2cc3ccc(=O)oc3cc2O1	·	12µM*	?	?	3%[1.84 µM]
CCOc1ccc2c(c1)c1nnc(SCC(=O)NC3CC3)nc1n2C	·	?	1%	-6%	0%
COC(=O)c1ccc(NC(=O)n2ncc3c(C)cccc32)cc1	·	-1%	·	·	·
SMILES	SMN2 splice enh	FLuc modulator	ELG1 genotox	NPC1 prom act	Rab9 promoter act
O=[N+]([O-])c1ccc(NCc2ccc(Cl)cc2)nc1	·	15µM*	?	?	?
Cc1cccc(C)c1NC(=O)c1cn(-c2ccccc2)nc1-c1ccccc1	-12%	?	0%	-9%	-3%
Cc1ccc(SCC(=O)Nc2ccc(N3CCN(C)CC3)c(F)c2)cc1	10%	15µM*	?	?	?
CCOC(=O)c1sc(NC(=O)c2ccccc2OCC)nc1C	-26%	-20%	-1%	?	?
CCCC(=O)OCC(=O)Nc1ccc(N=Nc2ccccc2)cc1	16µM*	9.5µM*	21µM*	2.2µM*	3.5µM*
COc1ccc(-c2nnc(SCC#N)o2)cc1	-10%	-7%	?	0%	1%
CCN(CC)C(=O)Oc1ccc2c(=O)c(-c3ccccc3)coc2c1	?	6µM*	?	1.6µM*	3.5µM*
Cc1nc2ccc3nc(NC(=O)c4ccc5c(c4)OCCO5)sc3c2s1	-2%	?	3%	13%	19%
C=C(C)n1c(=O)n(Cc2ccccc2C)c2ccccc21	·	0%	-3%	2%	-27%
COc1cccc(C(=O)O/N=C(\N)c2ccc([N+](=O)[O-])cc2)c1OC	?	11µM*	?	?	10%[1.84 µM]
O=C(NN=C(Cc1ccccc1)Cc1ccccc1)c1ccc(F)cc1	25%	19µM*	1%	11%	1%
CCNS(=O)(=O)c1ccc(CCC(=O)NCCC2=CCCCC2)cc1	-6%	-2%	2%	-2%	-3%
CCn1c(SCC(=O)c2cc(C)n(CC3CCCO3)c2C)nc2ccccc21 (stereo unspecified)	-7%	27µM*	6%	25%	?
COc1cc(/C=C2\SC(=O)N(c3ccc(Cl)cc3)C2=O)cc([N+](=O)[O-])c1O	-13%	-6%	-6%	-10%	-3%
C=CCn1c(C)cc(C(=O)COC(=O)C2CC(=O)N(Cc3ccccc3)C2)c1C (stereo unspecified)	12%	24µM*	3%	2%	-7%
O=C(COC(=O)Cc1c(Cl)cccc1Cl)Nc1ccc(OC(F)(F)F)cc1	5%	-7%	2%	1%	-6%
COCCCNC(=O)c1ccc(Cn2c(SCc3ccc(F)cc3)nc3cccnc32)cc1	·	3.4µM*	·	·	·
O=C(CN1CCN(C(c2ccccc2)c2ccccc2)CC1)Nc1ccc(N2CCOCC2)cc1	13µM*	-2%	-2%	-1%	-5%
CCN1CCN(c2ncnc3c2cnn3-c2cc(Cl)ccc2C)CC1	·	-1%	·	·	·
CC(C)=CC(=O)Nc1nnc(C)s1	?	-17%	15%	9%	16%
O=C(Nc1cccc(-c2cn3ccccc3n2)c1)c1cccs1	·	3.4µM*	?	21%	13%
Cc1sc2nc(-c3ccccc3)[nH]c(=O)c2c1-c1ccccc1	0%	-6%	6%	-3%	-2%
CSc1nn2c(C(F)(F)F)cc(C(F)(F)F)nc2c1C(=O)O	·	-4%	-4%	-3%	-3%
Nc1ccc2nn(-c3cc([N+](=O)[O-])ccc3O)nc2c1	·	0%	-4%	11%	17%
CCOc1ccc2nc(/N=C/c3c(C)[nH]n(-c4ccc(C)cc4)c3=O)sc2c1	14µM*	4.8µM*	16%	?	?
Cc1ccc(Cl)cc1N1CCN(C(=O)c2ccc(NS(=O)(=O)c3c(C)noc3C)cc2)CC1	-8%	0%	4%	1%	2%
COCCNC(=S)N1CCN(Cc2cccc(OC)c2)CC1	0%	3%	-4%	-5%	-3%
O=S(=O)(NC1C2CC3CC(C2)CC1C3)c1ccccc1 (stereo unspecified)	·	·	-1%	-2%	-1%
